The values below come from ChEMBL document CHEMBL3433997, “St. Jude Leishmania screening dataset” (2016).

Holding throughout (assay type): functional
The target of experiment [1] is Solute carrier family 2, facilitated glucose transporter member 1 (Homo sapiens) (UniProt P11166). In words: ST_JUDE_LEISH: Cytotoxicity at 2uM final concentration against transgenic Leishmania Mexicana promastigotes LmGLUT1 that are glucose transport deficient and complemented with the human glucose transporter GLUT1. Activity is measured by DNA content using SYBR green in vitro.
Sequence of Solute carrier family 2, facilitated glucose transporter member 1 (Homo sapiens) (P11166 whole entry): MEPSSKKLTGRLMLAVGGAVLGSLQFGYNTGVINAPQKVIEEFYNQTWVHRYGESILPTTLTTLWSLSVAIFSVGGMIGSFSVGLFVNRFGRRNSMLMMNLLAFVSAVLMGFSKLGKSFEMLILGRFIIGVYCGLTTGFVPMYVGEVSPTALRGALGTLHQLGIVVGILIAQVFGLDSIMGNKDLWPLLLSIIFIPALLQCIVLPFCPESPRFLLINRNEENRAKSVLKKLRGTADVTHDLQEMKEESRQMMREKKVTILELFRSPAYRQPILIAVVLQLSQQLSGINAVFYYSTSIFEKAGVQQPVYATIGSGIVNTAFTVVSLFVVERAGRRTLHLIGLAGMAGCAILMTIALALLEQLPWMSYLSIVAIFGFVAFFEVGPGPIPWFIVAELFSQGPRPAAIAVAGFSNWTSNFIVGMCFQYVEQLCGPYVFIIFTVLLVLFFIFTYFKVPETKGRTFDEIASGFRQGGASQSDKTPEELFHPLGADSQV

Experiment [2] has as its target Hexose transporter 1 (Plasmodium falciparum) (UniProt O97467). In words: ST_JUDE_LEISH: Cytotoxicity at 2uM final concentration against transgenic Leishmania Mexicana promastigotes LmPfHT that are glucose transport deficient and complemented with the Plasmodium falciparum hexose transporter. Activity is measured by DNA content using SYBR green in vitro.
The target in experiment [3] is Glucose transporter (Leishmania mexicana) (UniProt O61059). Nature of the experiment: ST_JUDE_LEISH: Cytotoxicity at 2uM final concentration against transgenic Leishmania Mexicana promastigotes LmGT2 that are glucose transport deficient and complemented with the L. Mexicana glucose transporter 2. Activity is measured by DNA content using SYBR green in vitro.

In the case of `O=C(C=Cc1ccc(Cl)c(Cl)c1)NCCCCCN1CCC(CCCNS(=O)(=O)c2cccc(C(F)(F)F)c2)CC1`, the inhibition (commonly the change of the read-out against control, counted positive when it falls) in experiment [1] was 0.51%; in experiment [2], -1.72%; in experiment [3], 2.46%.
On the same counts, the results for `COc1ccc(NC(=O)[C@H](Cc2ccccc2)Nc2cc(C)nc(NCCc3cccs3)n2)cc1` are 2.27%, 2.32% and -0.24%.
The matching figures for `O=C(c1cccc(-c2cccc(-c3nc4ccccc4[nH]3)c2)c1)N1CCCCC1CN1CCC(O)C1` (stereo unspecified): 0.33%, 0.78% and 0.03%.
In the case of `Cc1ccc(C(=O)Cn2nc(-c3ccc(C)c(S(=O)(=O)N4CCCCC4)c3)ccc2=O)cc1`, the inhibition in experiment [1] was 8.67%; in experiment [2], 12.3%; in experiment [3], 6.75%.
Regarding `N=c1cc(C=Cc2ccc(O)cc2)[nH]c2ccccc12`, the inhibition is 2.26% in experiment [1], 4.1% in experiment [2] and 3.12% in experiment [3].
With `N[C@@H](COc1cccc2c(-c3ccncc3)c(-c3cccc(NC(=O)Nc4ccccc4)c3)nn12)c1ccccc1`, the inhibition was -2.24% in experiment [1], -1.71% in experiment [2] and -2.62% in experiment [3].
On to `CC1(C)NC(N)=NC(=N)N1OCCCCOc1ccccc1`, for which the figures for the inhibition in experiment [1], in experiment [2] and in experiment [3] were -2.95%, 0.84% and -0.45%, respectively.
For `O=C(/C=C/c1ccc(CNCCN2CCOCC2)cc1)NCCc1ccccc1`, the inhibition in experiment [1] is 0.21%; in experiment [2], -1%; in experiment [3], 0.2%.
Turning to `Cc1ccc(NC(=O)Nc2ccc(S(=O)(=O)c3ccc(NC(=O)Nc4ccc(C)c(Cl)c4)cc3)cc2)cc1Cl`, the inhibition was 0.06% in experiment [1], -0.49% in experiment [2] and 1.78% in experiment [3].
The matching figures for `COc1ccccc1-c1nc2nc(N)nc(N)c2nc1-c1ccccc1OC`: 0.82%, 1.25% and 1.01%.
For the molecule `CCCC(=O)Nc1ccc(OCCCCN(CC(C)(C)C)c2ccc(C#N)c(C(F)(F)F)c2)cc1`, the inhibition in experiment [1] amounted to 1.48%; in experiment [2], 1.02%; in experiment [3], 0.8%.
Take `CCOc1ccc2nc3cc(N)ccc3c(N)c2c1`: the figures for the inhibition in experiment [1], in experiment [2] and in experiment [3] were 1.58%, 3.26% and 1.19%, respectively.
For the molecule `N#Cc1ccc(CN2CCCN(Cc3cccc(NC(=O)c4cc5ccccc5s4)c3)CC2)cc1`, the inhibition in experiment [1] was -0.46%; in experiment [2] it was -0.58%; in experiment [3], -1.54%.
With `CC(Cc1ccc(OCCN2CCN(c3cccc(Cl)c3)CC2)cc1)NCC(O)c1cccc(Cl)c1` (stereo unspecified), the figures for the inhibition in experiment [1], in experiment [2] and in experiment [3] were 0.3%, 0% and 1.82%, respectively.
For `COc1cccc([C@@H](CC(=O)Nc2cc(C(F)(F)F)ccc2OC)Nc2ccc(C#N)c3ccccc23)c1`, the inhibition in experiment [1] came to 7.27%; in experiment [2], 5.34%; in experiment [3] it was 4.83%.
Turning to `COc1ccc(Nc2nccc(N3CCC(NC(=O)Nc4ccc5c(c4)OCO5)C3)n2)cc1` (stereo unspecified), the values for the inhibition in experiment [1], in experiment [2] and in experiment [3] were 0.18%, 1.7% and 1.21%, respectively.
With `CC(=O)Nc1ccc(CN2CCC(CNC(=O)c3cc(-c4cccc(Cl)c4)cs3)C2)cc1` (stereo unspecified), the inhibition is -1.53% in experiment [1], 0.33% in experiment [2] and 3.3% in experiment [3].
Consider `Cc1ccc(NC(=O)c2ccc(-c3cc4cc(Cl)c(Cl)cc4[nH]3)cc2)cc1OCCN1CCCC1`, for which the figures for the inhibition in experiment [1], in experiment [2] and in experiment [3] were -0.06%, -0.67% and 0.15%, respectively.
Take `COc1ccc2nccc([C@@H](O)CN3CCC(NCCNc4ccccn4)CC3)c2c1`: the inhibition stood at 8.79% in experiment [1], 9.69% in experiment [2] and 6.24% in experiment [3].
On to `COCCOc1ccc(C(F)(F)F)cc1NC(=O)Cc1c(F)cccc1Cl`, for which the inhibition amounted to 11.3% in experiment [1], 8.21% in experiment [2] and 6.01% in experiment [3].
Regarding `CCCCCCOc1ccc(C(=O)NCCCC2CCCN(CCCCCNC(=O)C=Cc3ccc(Cl)c(Cl)c3)C2)cc1` (stereo unspecified), the values for the inhibition in experiment [1], in experiment [2] and in experiment [3] were -0.52%, 0.51% and 1.31%, respectively.
On the same counts, the results for `Cc1cc(-c2ccc3c(c2)CC[C@@H](N[C@@H](C)c2ccccc2)C3)cnc1N` are 4.92%, 1.71% and 2.23%.
The matching figures for `CS(=O)(=O)c1ccc2c(c1)CCN(CCC1CCC(NC(=O)C(=Cc3cccc(C#N)c3)c3ccc(-c4ccccc4)cc3)CC1)CC2` (stereo unspecified): 1.14%, 2.77% and 1.15%.
As to `Cc1nc(C)c(-c2ccc(Cl)cc2Cl)c(O)c1Br`, the inhibition was determined as 1.43% in experiment [1], 0.95% in experiment [2] and 3.83% in experiment [3].
Consider `Nc1cccc(CNCc2ccc(-c3ccc(-c4nc5cc(F)ccc5[nH]4)s3)cc2)c1`, for which the inhibition in experiment [1] was -2.38%; in experiment [2] it was 0.25%; in experiment [3], -1.11%.
As for `Cc1[nH]c(C)c(-c2ccc(OCc3cc(C(F)(F)F)cc(C(F)(F)F)c3)nc2)c(=O)c1Br`, the inhibition in experiment [1] was found to be 10.1%; in experiment [2], 10.2%; in experiment [3], 2.99%.
For `Cc1ccc(N2C(N)=NC(N)=NC2c2ccccc2)cc1` (stereo unspecified), the results for the inhibition in experiment [1], in experiment [2] and in experiment [3] were 2.79%, 2.24% and 2.13%, respectively.
`COc1ccc2nccc([C@@H](O)CN3CCC(NC(=O)COc4nc(SCc5ccc(F)cc5)nc5c4CCC5)CC3)c2c1`: the inhibition is 1.06% in experiment [1], 0.81% in experiment [2] and -3.16% in experiment [3].
As for `Cc1cnc(C[S+]([O-])c2nc3cc(C(F)(F)F)ccc3[nH]2)cc1OCc1ccccc1` (stereo unspecified), the inhibition in experiment [1] came to 3.56%; in experiment [2] it was 4.95%; in experiment [3] it was 2.76%.
Regarding `CCCCCN1C(=O)N(c2ccc(Cl)c(Cl)c2)C(N(O)C(=O)Nc2ccc(Cl)c(Cl)c2)C1(C)C` (stereo unspecified), the inhibition in experiment [1] turned out to be 4.79%; in experiment [2], 4.73%; in experiment [3] it was 2.87%.
In the case of `COc1ccc(Nc2cc(C)nc(Nc3ccc(NC(C)=O)cc3)n2)cc1`, the inhibition is 47% in experiment [1], 67.4% in experiment [2] and 32.2% in experiment [3].
Consider `N=C(N)CCN(Cc1ccc(Cl)cc1)c1ccc(Cl)cc1`, for which the inhibition worked out at 0.7% in experiment [1], 0.7% in experiment [2] and 0.65% in experiment [3].
